HTT cytoprotect – qHTS Multiplex Assay to Identify Dual Action Probes in a Cell Model of Huntington: Cytoprotection (ATP); PC12 HTT-Q103 induced, cytoprotection, ATP luminescence, 40 h; Potency, µM (top dose mostly 56.4 µM), inactives show cytoprotection (ATP increase), hits mostly activators; 230,000 tested, 0.14% active; AID 1471, 2008; also: potency is read from the fitted curve at half-maximal effect; % of control where 0% means no effect; nearly all actives have a fitted effect of over 45% in size
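PC12 cells stably carrying ecdysone-inducible Htt exon 1 (Q103)–GFP were induced with 100 nM tebufenozide (final) alongside library compounds in a dose series. Cytoprotection was scored as retained ATP by ATPlite luminescence.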
HttQ103 aggreg – qHTS Multiplex Assay to Identify Dual Action Probes in a Cell Model of Huntington: Aggregate Formation (GFP); 220,000 tested, 1.1% active; Potency, µM (titrated, usually from 46.1 µM), for the others: at the highest dose activity change, negative = inhibition, hits mostly inhibitors; AID 1688, 2009; PC12 HttQ103-GFP aggregates, Acumen cytometry, 40 h; also: potency is read from the fitted curve at half-maximal effect; % is scaled to controls: 0 for no effect and ±100 for the full control effect; nearly all actives have a fitted effect of over 60% in size
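Inducible Q103 Huntingtin exon 1–GFP PC12 line, 1500 cells/well in phenol red free DMEM with 5% equine and 5% calf serum. Tebufenozide 100 nM induced expression; compounds titrated; aggregates quantified by cytometry.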
aGal spleen mod – qHTS Assay for Inhibitors and Activators of Human alpha-Galactosidase From Spleen Homogenate | Alpha-galactosidase A (Homo sapiens), P06280 | human spleen homogenate, 4MU-alpha-Gal fluorescence, 40 min | Potency, µM (titrated, usually from 80 µM), for inactives: at the top dose activity change, negative = inhibition, most hits filed as inhibitors | 240,000 tested, 0.008% active | AID 2107, 2009;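 also: potency is read from the fitted curve at half-maximal effect; 0% = enzyme with vehicle and -100% = no enzyme basal signal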
Target sequence (P06280 32-429 limits assumed): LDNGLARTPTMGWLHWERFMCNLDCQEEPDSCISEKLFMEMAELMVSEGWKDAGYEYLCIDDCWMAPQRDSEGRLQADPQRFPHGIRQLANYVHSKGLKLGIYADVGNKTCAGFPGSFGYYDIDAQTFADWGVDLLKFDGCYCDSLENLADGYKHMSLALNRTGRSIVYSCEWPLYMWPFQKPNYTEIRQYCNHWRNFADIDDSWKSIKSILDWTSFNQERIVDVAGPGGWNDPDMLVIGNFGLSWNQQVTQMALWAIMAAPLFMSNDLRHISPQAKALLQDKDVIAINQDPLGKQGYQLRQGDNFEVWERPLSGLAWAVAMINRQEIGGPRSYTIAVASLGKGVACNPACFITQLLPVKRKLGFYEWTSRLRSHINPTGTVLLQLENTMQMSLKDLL
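qHTS titration in buffer at pH 5.0. Alpha-galactosidase activity in spleen homogenate was measured via 4-methylumbelliferone release from 1 mM fluorogenic substrate after 40 min at 37C and a pH 10 stop. AC50 came from Hill fits of control-normalized data.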
GLA inh pH 4.5 – qHTS Assay for Inhibitors of Human alpha-Galactosidase at pH 4.5. Alpha-galactosidase A (Homo sapiens), P06280. purified enzyme, 4-MU-alpha-Gal fluorescence, pH 4.5. activity change, negative = inhibition, % at 105 µM. 230,000 tested, under 10 active;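 also: 0% = full activity with enzyme and -100% = basal without enzyme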
Starred values were filed as active, the others as inactive; ? = inconclusive; . = no result given; ! = a repeat was not active; [ ] = remark or other dose. Most compounds without a hit are left out; they make up all but 1.2% or so of the library. Calls follow the shape of the dose curve; as a rule, active = well fitted curve in the direction sought with a large enough effect; inconclusive = small, poorly fitted or top-dose-only effect, or another doubt; inactive = no such curve, though single readings can be large; an effect the other way counts as inactive or inconclusive.

SMILES	HTT cytoprotect	HttQ103 aggreg	aGal spleen mod	GLA inh pH 4.5
C=CCN1C(=O)N/C(=C/c2ccc(N3CCOCC3)o2)C1=O	.	5µM*	-8%	1
COc1ccc(CCN2C(=O)C3C4C=CC(C5CC45)C3C2=O)cc1OC (configuration not stated)	40%[10 µM]	37%[9.22 µM]	-8%	1
CCOC(=O)c1c(NC(=O)CSc2nc3cc(Cl)ccc3c(=O)n2Cc2ccco2)sc(C(=O)N(C)C)c1C	-30%[10 µM]	7.1µM*	-1%	-15
COc1ccc(C(=O)NNC(=S)NC(=O)c2cc(-c3ccccc3)nc3ccccc23)cc1	?	28µM*	5%	-1
CCN1/C(=C/c2ccc3cc(C)ccc3[n+]2CC)Sc2ccccc21	-68%[10 µM]	0.35µM*	-7%	-8
O=C(N/N=C/c1ccccc1Cl)c1n[nH]c2c1CCCC2	-13%[10 µM]	13µM*	-1%	3
Cc1ccc(SCC(c2ccccc2)N2CCN(C)CCC2=O)cc1 (configuration not stated)	.	.	0%	.
COc1ccccc1NC(=S)N=Nc1c(O)[nH]c2ccc(Br)cc12	10%[10 µM]	-20%[9.22 µM]	-2%	-2
O=C(C1CCN(S(=O)(=O)c2cccc3nsnc23)CC1)N1CC=C(c2ccccc2)CC1	-35%	-28%	-14%	-27
N[C@H](Cc1c[nH]c2ccccc12)C(=O)O	-111%	32µM*	-8%	.
O=S(=O)(c1ccc(Cl)c(Cl)c1)c1snnc1-c1ccccc1	-92%	?	-6%	-14
COc1cc2nc(N3CCN(C(=O)[C@@H]4COc5ccccc5O4)CC3)nc(N)c2cc1OC	14%[40.3 µM]	0%	15%[29.1 µM]	12
CCCCN1C=CC(=C2N=c3cccc([N+](=O)[O-])c3=N2)C=C1	24%[10 µM]	0.89µM*	3%	-1
O=C(O)/C=C/c1ccc2noc(-c3ccccc3)c2c1	-24%	4µM*	9%	-3
CCS(=O)(=O)N1CCC(c2nc(-c3ccc(C(F)(F)F)cc3)no2)CC1	-38%	11µM*	5%	10
O=C(N/N=C/c1ccccc1O)c1cccc(C(F)(F)F)c1	.	2.5µM*	3%	-9
COc1ccccc1N1CCN(CCCNc2cc(=O)n(C)c(=O)n2C)CC1	32µM*!	24%	2%	3
O=C(CCSc1nnc2scc(-c3ccccc3)n12)NCc1ccc2c(c1)OCO2	13%[0.074 µM]	-7%	-8%	-3
Cc1ccc(SCC(Cc2ccccc2)N2CCN(CCc3ccccc3)CCC2=O)cc1 (configuration not stated)	.	.	6%	.
COc1ccccc1CNc1ccnc(-c2ccc(N(C)C)cc2)n1	-281%	.	10%	.
CCCCCCCC/C=C\CCCCCCCCCCCC(=O)O	.	.	4%	.
COc1ccc(/C=C/N(CCc2ccc(OC)c(OC)c2)C(=O)C(F)(F)F)cc1	-26%[10 µM]	.	-8%[17.5 µM]	.
Cc1csc(NC(=O)c2cccn2C)n1	-5%	11%	6%	10
COc1ccc(-c2cc(=O)[nH]c(NCc3ccccc3)n2)cc1	-6%[0.074 µM]	4µM*	3%	-2
COc1ccc2[nH]cc(CCNc3ccnc(-c4ccccc4C)n3)c2c1	10%	.	32µM*	.
SMILES	HTT cytoprotect	HttQ103 aggreg	aGal spleen mod	GLA inh pH 4.5
c1ccc(C[n+]2cccc3c4ccccc4ccc32)cc1	-65%	28µM*	?	2
Cc1cc(C)n2nc(SCc3nnc(SCc4ccccc4C)s3)nc2n1	18%[10 µM]	13µM*	4%	3
C=CCOC(=O)C1=C(C)NC(SCC(=O)Nc2nccs2)=C(C#N)C1c1cccs1 (configuration not stated)	-32%	13µM*	-10%	-5
COc1ccc(-n2cnc3ccccc32)cc1	-11%	14µM*	1%	4
Cc1cccc(N2CCN(C(=O)N3CCOCC3)CC2)c1C	-9%[10 µM]	-13%[9.22 µM]	-1%	6
O=C(C1CCCN(S(=O)(=O)c2cccc3nonc23)C1)N1CCC(Cc2ccccc2)CC1 (configuration not stated)	-39%	35µM*	-3%	7
CC(C)CCNC(=S)Nc1ccc([N+](=O)[O-])cc1	30%[0.074 µM]	20µM*	?	11
CN(C)c1ccc(/C=C/c2cccc[n+]2[O-])cc1	0%[10 µM]	10%[9.22 µM]	0%	-5
CCOCC(=O)Nc1ccc2c(c1)OCCO2	-4%	-2%	10%	-2
Cc1[nH]nc2c1/C(=N/O)CC(c1ccccc1)C2 (configuration not stated)	-32%	13µM*	-4%	-3

Source: PubChem BioAssay (National Center for Advancing Translational Sciences (NCATS))
